In all, about 33,000 sequences were measured (“E-score (-0.5 to 0.5)”: median about -0.011, highest 2% from about 0.28 on). The sample holds the highest values, similar sequences and a random draw of the others, so the mix is not that of the screen.
Target: T1, Gcr1 (UniProt P07261)
T1 sequence: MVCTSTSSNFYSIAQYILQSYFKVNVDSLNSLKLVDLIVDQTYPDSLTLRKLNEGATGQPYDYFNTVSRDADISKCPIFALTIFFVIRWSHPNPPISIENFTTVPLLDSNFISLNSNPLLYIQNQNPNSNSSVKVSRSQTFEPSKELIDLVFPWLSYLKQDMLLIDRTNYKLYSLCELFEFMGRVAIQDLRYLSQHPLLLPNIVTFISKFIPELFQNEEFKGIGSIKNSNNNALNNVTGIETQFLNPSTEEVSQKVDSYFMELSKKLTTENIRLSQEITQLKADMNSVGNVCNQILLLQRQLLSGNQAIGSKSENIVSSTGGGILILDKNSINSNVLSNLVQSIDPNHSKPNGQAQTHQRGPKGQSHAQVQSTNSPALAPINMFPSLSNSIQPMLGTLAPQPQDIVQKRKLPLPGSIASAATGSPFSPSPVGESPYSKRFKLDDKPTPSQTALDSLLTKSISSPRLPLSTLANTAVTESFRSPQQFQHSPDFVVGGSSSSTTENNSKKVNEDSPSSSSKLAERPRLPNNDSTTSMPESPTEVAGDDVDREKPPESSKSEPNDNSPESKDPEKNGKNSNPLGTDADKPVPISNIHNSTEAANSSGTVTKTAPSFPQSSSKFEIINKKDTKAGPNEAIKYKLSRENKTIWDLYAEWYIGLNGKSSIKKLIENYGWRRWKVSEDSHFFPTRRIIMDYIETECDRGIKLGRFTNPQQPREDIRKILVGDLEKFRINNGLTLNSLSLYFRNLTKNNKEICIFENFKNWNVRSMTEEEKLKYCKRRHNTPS
Assay: PBM E-score (8-mer binding enrichment) (E-score (-0.5 to 0.5)); higher = stronger / more preferred TF binding
Conditions: protein concentration: 100 nM; construct: GST-full length
Method: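 Universal 'all 10-mer' protein binding microarrays (Agilent AMADID 015681) probed with GST-tagged S. cerevisiae TFs (full-length or DBD) made by in vitro transcription/translation (PURExpress), about 100-200 nM. Bound TF was detected with fluorescent anti-GST. Each ungapped 8-mer (which stands for itself and its reverse complement) is scored by the PBM enrichment score (E-score), a modified Wilcoxon-Mann-Whitney statistic from -0.5 to +0.5, computed with the Universal PBM Analysis Suite. Scale: above 0.35 generally sequence-specific binding.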

Sequence	PBM E-score
GTCGCCTA	0.0571
AGCTCGCG	-0.0019
AATGAGTA	0.143
AATAGTGA	0.0209
CCATCTAA	0.0606
CGTTCCCA	-0.0578
AAGTTTGG	0.179
CGGGATGA	-0.188
CACAGGAA	0.118
CACGCACC	0.0442
GAAGCCAA	0.29
AGGCCAGC	-0.196
AGCTTCCC	0.378
AGTCTTCG	-0.124
CAAAGTGG	0.00098
CGTGGTGA	-0.09
AGTGAGAC	-0.352
GGCTTCCC	0.433
ACAAGATG	0.294
AATAGCGC	0.0793
CCGGCATC	0.38
CTTTTGAA	0.1
AGGAGCCG	0.269
CGCTTTCA	-0.00233
CACCAAAG	0.047

Sequence	PBM E-score
CAGCCCTC	-0.0883
AGACGCGC	0.289
ACTTCCGA	0.0686
AGATGCTC	0.0444
TAAGTGGA	0.287
CAGAATCC	0.161
GGAACCCA	0.394
GCACTTCC	0.168
CCTACGGC	-0.146
CACGCCTC	-0.0746
AGAGGATC	0.024
ATATATTA	0.0581
CCACCGCG	-0.0592
GGTTCCAC	0.305
GGGGACCA	0.194
AAAGTGGA	0.24
AAGACGCG	0.278
AGTGCCCA	0.0254
CTGGATGC	0.425
CGCCTGAA	0.143
ACAGCACA	-0.109
ACGAAGAT	0.00119
GAAGCGCA	0.129
CGGGCGCA	0.0492
CTACGAAG	0.0785

Sequence	PBM E-score
ACATCTAC	-0.0726
GTATCGCA	-0.00444
CGTATGAC	0.0685
GAGGTGCA	-0.125
TAGCCTCA	-0.053
TCCTAGAA	0.174
CCGGACGG	-0.116
CCCTCCGG	-0.0226
TAAGCCAA	0.0672
AAGGTGTC	0.0915
CCTTCTCA	-0.156
GCGGAAGC	0.314
CAAGAAGA	0.354
AAGGAACT	0.0335
CCTCTCGC	-0.0389
CGAACACC	-0.135
CATCACGG	-0.01
CTCGGGCC	-0.107
AGTCGAGC	-0.0406
CCCAGAAA	0.283
ACCAATAA	0.0976
CGCAGCCA	0.365
GGCGTCAA	-0.0289
GACAAGAC	0.0539
AAATTGTG	-0.0559

Sequence	PBM E-score
ACGGCACC	0.142
CACAAGGC	-0.161
CCCACAAG	0.0598
AAATGGGA	0.194
CTCCAAGA	0.0262
ACAGGATG	0.372
ACGTTCAC	-0.22
CGACGAAG	-0.219
ACAGGTAA	0.0538
AAGCGATC	-0.135
AAATGGTT	0.0753
AGGATCCG	0.0808
CAGCTCGC	-0.117
AGGGAAAT	-0.173
ATAGTAGA	0.191
AATCTTGA	0.1
GGGGGAGA	-0.233
ACGCGTCT	0.155
CCGGCGTA	-0.139
GTAATGGA	0.0927
CAGGGACC	0.0209
AACGTCGC	-0.00983
CCCGCGAC	-0.167
ATTCATAA	-0.0219
CGGAGTCC	0.281

Sequence	PBM E-score
AGGCTCGC	-0.213
CCGCCCAC	0.0451
CAAATCGG	0.0561
ACATGTGA	-0.0765
AACCAACA	0.0425
ACTGCACA	-0.211
CGGCGCTA	-0.00295
CCGGCAGG	-0.253
CCCCGCCC	0.338
CTGGCACA	-0.0796
AAGAATCC	0.391
TCCCTCAA	0.00435
AAAGCAGC	-0.0508
GAAGCTCC	0.309
CGGTCCAC	-0.225
TCTTCTAA	0.329
GCATCCCC	0.351
GATGCCGA	0.335
ATCCCTTA	-0.00764
GAGAAAGA	-0.16
CGGGCCGC	0.0123
CCGGCAGC	0.292
ATAATTAA	0.134
GAATTCCA	0.369
AACGCCGC	0.123

Sequence	PBM E-score
AGACGCAG	0.0695
CCAGATTC	0.326
AATAGACG	0.286
GCGGTTCA	-0.231
GGGTTCAA	-0.101
TGATATCA	0.0841
ACCGAGTC	-0.306
GTTCTCCA	-0.137
CAGGTCAA	-0.173
GGGCTCCA	0.318
ATGGATCA	-0.201
CATTGTTC	-0.0803
CCTAAAGG	0.0292
AGAGCGCC	0.0412
GTTTGGGA	-0.0986
ACGCGCAT	-0.0657
GCATCAAC	0.15
GCTCGAGA	-0.166
AGTTTAAT	0.0173
AGGCCGCA	-0.0993
ACTGGGAT	0.0877
GGCAGCCC	0.324
ACAGACAT	-0.144
GAGATTCA	-0.0394
ACCCTAGT	-0.0547

Sequence	PBM E-score
CATTTGGA	0.172
ATTTGTCC	-0.109
CAGCTTGC	-0.267
CACTGATC	-0.142
AGTGGTGA	0.0333
CATACCGA	0.0765
AGATGCTA	0.25
GTCGGGGA	0.102
AGTAGCAC	0.287
GAGCATCC	0.398
CGGGTATC	0.131
ATTTGGAA	0.373
GTGAGAAC	-0.0123
GCCAGCTA	-0.135
AACGCTGC	0.0719
CGATCGAC	-0.154
ATTTCGGG	0.0915
AATAACGT	0.00611
ATTGCCGC	-0.0608
CGGGATCA	0.245
TCTTCCAA	-0.0111
ACGAATCC	0.288
